The text below walks through data of PubChem BioAssay AID2685 (National Center for Advancing Translational Sciences (NCATS), 2010).

Structures are written as SMILES. The campaign covered roughly 320,000 compounds. About 2,100 (0.66%) were called active. Not shown: some 53% with an inconclusive outcome. This is one part of a sample in which actives are shown more often than they occur. Calls follow the shape of the dose curve; as a rule, active = well fitted inhibition curve with a large enough effect in the signal ratio, with a control signal flat (not every such curve was filed as active); inconclusive = small, poorly fitted or top-dose-only effect, or effect the other way, or a change in a side signal; inactive = flat fitted curve, though single readings scatter; the % refers to the signal ratio.
Potency is read from the fitted curve at half-maximal effect.

This assay in a line: qHTS Assay for Lipid Storage Modulators in Drosophila S3 Cells.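 As to cell number change: cells counted by Cell Tracker Red CMTPX staining in the red channel.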 As to lipid storage change, negative = inhibition: % is scaled to controls: 0 for no effect and ±100 for the full control effect. Conditions: BODIPY lipid droplet fluorescence, 18-24 h, cells fed with added oleic acid; cell number change: measured here: cell count max response; series mostly up to 46.1 µM; lipid storage change, negative = inhibition: at the top concentration. A digest of the protocol: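 Drosophila S3 cells loaded with oleic acid (400 uM, as added) and compounds at several concentrations; lipid droplets imaged by 488-nm laser-scanning cytometry, 500–530 nm intensity and object ratio to cell channel. Percent activity normalized to 20 uM Triacsin C.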
(In general: qHTS replaces the single test concentration by a dilution series.)
On to `CCC(Sc1ccc(C(=O)O)cc1)C(=O)O` (centres undefined), for which the “lipid storage change, negative = inhibition” value was 2.17% (inactive) and the cell number change came out at 22.4%.

For the compound `CC(C)CC(c1nnnn1C1CCCC1)N1CCN(C(=O)c2ccco2)CC1` (centres undefined), the compound was classed as inactive and the cell number change was -2.29%.

In the case of `COCCNc1nnc(Cc2ccc(Cl)cc2)c(=O)[nH]1`, the “lipid storage change, negative = inhibition” value is -2.21% (inactive) and the cell number change amounted to -0.278%.

`CC(C)[C@H](NC(=O)c1ccco1)C(=O)NCc1ccccc1`: the compound was called inactive and the cell number change turned out to be 17.1%.

Turning to `O=C1/C(=C\c2cccnc2)CN(Cc2ccccc2)C/C1=C\c1cccnc1`, the Potency was 2.31 µM (active) and the cell number change is -26.3%.

With `C/C(=N\NC(=O)CCc1ccc(S(=O)(=O)N2CCOCC2)cc1)c1ccc(OC(F)F)cc1`, the Potency was 11.6 µM (active) and the cell number change is -28.6%.

As to `CC12CCC(c3c(C(=O)O)nn(-c4ccccc4)c31)C2(C)C` (centres undefined), the “lipid storage change, negative = inhibition” value is -12.8% (inactive) and the cell number change was found to be 7.24%.

As to `CCOc1cc(C2C(C#N)=C(N)OC(C)=C2C(C)=O)cc(Br)c1O` (centres undefined), the Potency is 8.2 µM (active).

As for `COc1ccc(C(=O)N/C(=C\c2cn(C)c3ccccc23)C(=O)N2CCN(C)CC2)cc1`, the call was inactive and the cell number change is 12.5%.

As to `O=C(NCCCN1CCCCC1)c1ccc(CS(=O)c2ccc(F)cc2)o1` (centres undefined), the compound was called inactive.

Consider `COc1ccc(NC(=O)N2Cc3ccccc3CC2C(=O)NC(C)(C)C)cc1` (centres undefined), for which the “lipid storage change, negative = inhibition” value was -2.72% (inactive) and the cell number change was -0.759%.

For the compound `CN(C)S(=O)(=O)c1ccc(N2CCCC2)c(C(=O)Nc2ccc(C(N)=O)cc2)c1`, the “lipid storage change, negative = inhibition” value was 16.1% (inactive).

Turning to `Cc1ccc(S(=O)(=O)NCC(=O)OCc2cc(=O)oc3c(C)c(C)ccc23)cc1C`, the “lipid storage change, negative = inhibition” value is 13.6% (inactive) and the cell number change was 11.5%.

Turning to `CCOC(=O)N1CCN(C(=O)C2CCN(S(=O)(=O)c3cc(Cl)ccc3Cl)CC2)CC1`, the “lipid storage change, negative = inhibition” value is 9.01% (inactive) and the cell number change worked out at -24.4%.

`COc1ccccc1N1CCN(C(c2cc3cc(C)ccc3[nH]c2=O)c2nnnn2C2CCCC2)CC1` (centres undefined): the result was inactive and the cell number change was 10.4%.

As to `O=C(NCc1ccc2c(c1)OCO2)C1CCCN(S(=O)(=O)c2cccnc2)C1` (centres undefined), the “lipid storage change, negative = inhibition” value is 10.6% (inactive) and the cell number change was 9.61%.

As for `COC(=O)CNC(c1ccccc1)c1cc(Br)ccc1NC(C)=O` (centres undefined), the call was inactive and the cell number change stood at 6.76%.

For `CC(C)(C)C(=O)/C=c1\s/c(=C\c2ccc(-c3ccc([N+](=O)[O-])cc3)o2)c(=O)n1CC(=O)NC(N)=O`, the Potency was 1.03 µM (active) and the cell number change is -31.4%.

As to `CCOc1ccc2c(c1)C(C)=CC(C)(C)N2S(=O)(=O)c1ccc(C)cc1`, the “lipid storage change, negative = inhibition” value is 0.5% (inactive) and the cell number change is -19.8%.

In the case of `Cc1cc2oc(C(=O)N3CCN(CCc4ccccn4)CC3)c(C)c2cc1C`, the compound was classed as inactive.

For `CC1CCN(S(=O)(=O)c2ccc3ccccc3c2)CC1`, the Potency is 3.26 µM (active) and the cell number change came out at 5.85%.

Regarding `CC(C)Nc1ccc(C(CC(N)=O)NC(=O)Cc2cccc3ccccc23)cc1[N+](=O)[O-]` (centres undefined), the “lipid storage change, negative = inhibition” value was -6.77% (inactive) and the cell number change amounted to 1.26%.

As for `CC(=O)c1sc2nsc(SCCN3CCCC3)c2c1N`, the “lipid storage change, negative = inhibition” value was -4.12% (inactive) and the cell number change was 7.13%.

Turning to `CC1CCc2nn(CC(=O)NCc3ccco3)cc2C1` (centres undefined), the compound was classed as inactive and the cell number change came to -0.142%.

Take `Cn1ncc2c(Nc3cccc([N+](=O)[O-])c3)ncnc21`: the outcome was inactive and the cell number change was -17%.

For `O=C1NCCCC1C(=O)NCCN1C(=O)CCC1=O` (centres undefined), the “lipid storage change, negative = inhibition” value was 0.15% (inactive) and the cell number change is -2.23%.

For the compound `CCN1CCN(S(=O)(=O)c2ccc(Cl)c(C(=O)N(C)Cc3ccco3)c2)CC1`, the “lipid storage change, negative = inhibition” value is 14.4% (inactive) and the cell number change was 2.03%.

Consider `CC(C)c1nnc(NC(=O)COc2ccccc2[N+](=O)[O-])s1`, for which the result was inactive and the cell number change worked out at 0.142%.

Consider `CCCCCCCCCCOC(=O)c1csc2nnsc12`, for which the “lipid storage change, negative = inhibition” value was 2.92% (inactive) and the cell number change is 6.22%.

As for `COc1ccc(-n2c(=O)c(CCC(=O)NCCc3ccccc3F)nc3ccccc32)cc1`, the Potency was 18.4 µM (active) and the cell number change was 2.07%.

Turning to `CCCCN(C(=O)c1cccc(S(=O)(=O)N2CC(C)OC(C)C2)c1)c1c(N)n(CC(C)C)c(=O)[nH]c1=O` (centres undefined), the “lipid storage change, negative = inhibition” value was 17% (inactive).

Take `CCCCCCCNC(=O)C1(CC2CC(c3cccc(Br)c3)=NO2)CCN(C(=O)c2cc(OCC)c(OCC)c(OCC)c2)CC1` (centres undefined): the “lipid storage change, negative = inhibition” value is -9.14% (inactive) and the cell number change was found to be -10.9%.

For the compound `COc1cc(/C=C2/SC(=S)N(CCC(=O)Nc3ccccc3)C2=O)cc(OC)c1OC`, the Potency is 1.84 µM (active).

Turning to `COc1ccc(OC)c(NC(=O)CN(Cc2ccc(Cl)cc2)S(C)(=O)=O)c1`, the “lipid storage change, negative = inhibition” value is -6.37% (inactive) and the cell number change is 1.52%.

Consider `CCOC(=O)COc1ccc(Br)cc1/C=C/c1[nH]c(=O)[nH]c(=O)c1[N+](=O)[O-]`, for which the “lipid storage change, negative = inhibition” value is 7.09% (inactive) and the cell number change worked out at -18.1%.

As to `Cc1ccccc1C(=O)NC1CCN(CC(=O)Nc2ccccc2)CC1`, the “lipid storage change, negative = inhibition” value was -9.76% (inactive) and the cell number change came out at -25.1%.

On to `COc1ccc(/C=N/n2cnc3c(sc(=S)n3-c3ccccc3)c2=O)cc1`, for which the outcome was inactive and the cell number change was 19.1%.

Consider `CC(C)(C)OC(=O)CN1C(=O)S/C(=C\c2ccc(-c3cccc(C(=O)O)c3)o2)C1=O`, for which the result was inactive and the cell number change was 2.36%.

On to `CC(=O)N1CCc2cc(Br)cc(S(=O)(=O)NCCCN3CCCC(C)C3)c21` (centres undefined), for which the “lipid storage change, negative = inhibition” value was 6.45% (inactive) and the cell number change is -1.7%.

`CN(c1ccc(C(=O)N2CCCCC2)cc1)S(=O)(=O)c1ccccc1`: the compound was called inactive and the cell number change was -27%.

For `O=C(O)c1ccccc1C(=O)NNc1ccc(Cl)cc1`, the “lipid storage change, negative = inhibition” value is 8.58% (inactive) and the cell number change was 6.32%.

On to `CN(C)S(=O)(=O)N(CCN1CCOCC1)Cc1ccccc1F`, for which the Potency was 9.2 µM (active) and the cell number change is 6.57%.

As to `CCOc1ncccc1C(=O)Nc1cccc(S(=O)(=O)N2CCCCC2)c1`, the “lipid storage change, negative = inhibition” value was 25.8% (inactive) and the cell number change came out at -15%.

In the case of `CCc1ccc(CNC(=O)C2CCN(S(=O)(=O)N3CC(C)CC(C)C3)CC2)cc1` (centres undefined), the “lipid storage change, negative = inhibition” value is -15.9% (inactive) and the cell number change was 14.3%.

Take `COc1cc(CO)cc(Br)c1OCc1cccnc1`: the “lipid storage change, negative = inhibition” value is 17.8% (inactive) and the cell number change is -5.87%.

As for `COc1cc(CC(=O)OCC(=O)Nc2ccc(S(=O)(=O)N3CCCC3)cc2)cc(OC)c1OC`, the “lipid storage change, negative = inhibition” value is 10.3% (inactive) and the cell number change amounted to -19.3%.

`COc1ccc(S(=O)(=O)N(CC(=O)NCc2ccco2)c2ccccc2)cc1`: the result was inactive.

For `Cc1nc([N+](=O)[O-])c(C(=O)OCc2cccc(Br)c2)n1C`, the compound was called inactive and the cell number change amounted to -13.6%.
